# IL1B secr inh = inflammasome signaling inhibition, IL-1 beta readout; THP-1 LPS/ATP IL-1B secretion, AlphaLISA, 16 h; active compounds read low; actives 4.7% (n = 360,000); AID 743279; activity change, % at 57.5 µM; in the data active = activity change below about -50%; inconclusive = mostly about -30% to -49%
#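 THP-1 cells pretreated 1 hr with compounds (up to 57.5 uM final), then stimulated with LPS (250 ng/mL final) plus ATP (1.25 mM final); secreted IL-1B measured by AlphaLISA after 16 hr, decreased signal indicating inhibition.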
# HT1080-NT tox = kills 2HG-producing HT-1080-NT fibrosarcoma cells | Potency, µM (doses to about 46.1 µM), for the others: top-dose activity, negative = less viability, usual class: cytotoxic | actives 1.6% (n = 360,000) | HT-1080-NT fibrosarcoma viability, CellTiter-Glo ATP luminescence, 48 h;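 also: NT is the 2HG producing partner of a matched IDH1 knockdown line; potency is read from the fitted curve at half-maximal effect; 0% = DMSO-treated cells and -100% = media-only wells without cells; nearly all actives have a fitted effect of over 55% in size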
#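 Toxicity toward the 2HG-producing NT line was scored as %Activity, normalised to DMSO and no-cell wells, from CellTiter-Glo luminescence after 48 hours' treatment.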
# DT40 TDP1 CPT = growth inhibition of DT40 Tdp1-/-;hTDP1 cells with camptothecin (screen for TDP1 inhibitors) | chicken DT40 Tdp1-/-;hTDP1 cells + 20 nM CPT, ATP luminescence, 48 h | AID 686979 | Potency, µM (series often up to 46.2 µM), for the others: at the top dose activity change, negative = growth inhibition, usual class: inhibitors | actives 12% (n = 420,000); also: potency is read from the fitted curve at half-maximal effect; nearly all actives have a fitted effect of over 55% in size
#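 Chicken DT40 Tdp1-/- cells complemented with human TDP1, 400 cells/well, exposed to compounds plus 20 nM camptothecin for at least 48 h at 37 C; viability read as ATP content by CellTiter-Glo luminescence.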
# HT1080 IDH1KD tx = HT-1080 IDH1 knockdown cell toxicity (counter line); HT-1080 IDH1 knockdown viability, ATP luminescence, 48 h; Potency, µM (titrated, usually from 46.1 µM), without a hit: top-dose activity, negative = toxicity, most hits filed as cytotoxic; actives 2% (n = 360,000); AID 686971;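 also: potency is read from the fitted curve at half-maximal effect; 0% = DMSO wells and -100% = cell-free medium wells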
#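 Viability of IDH1-knockdown HT-1080 fibrosarcoma cells was assessed by CellTiter-Glo after 48 h at 37 °C with titrated compound; concentration-effect curves were classified by fit quality and response size.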
# DT40 TDP1 no CPT = qHTS for Inhibitors of human tyrosyl-DNA phosphodiesterase 1 (TDP1): qHTS in cells in absence of CPT | DT40 Tdp1-/- hTDP1 cells, no CPT, ATP luminescence, 48 h | Potency, µM (series often up to 46.2 µM), for inactives: at the top dose activity change, negative = growth inhibition, most hits filed as inhibitors | actives 15% (n = 420,000); also: potency is read from the fitted curve at half-maximal effect; nearly all actives have a fitted effect of over 55% in size
#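 Growth of hTDP1-complemented DT40 Tdp1-knockout cells is measured by ATP luminescence after at least 48 hr compound exposure at 37 °C, with DMSO substituting for the 20 nM CPT used in the parallel screen.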
# Starred values were filed as active, the others as inactive; ? = inconclusive; . = no result shown; ! = not active in a repeat; [ ] = remark or other dose. Hits are enriched below; roughly 19% of the tested compounds scored in any of these assays. Unless noted, calls follow the shape of the dose curve; as a rule, active = well fitted curve in the direction sought with a large enough effect; inconclusive = small, poorly fitted or top-dose-only effect, or another doubt; inactive = no such curve, though single readings can be large; an effect the other way counts as inactive or inconclusive. Unless noted, % is scaled to controls: 0 for no effect and ±100 for the full control effect.
SMILES,IL1B secr inh,HT1080-NT tox,DT40 TDP1 CPT,HT1080 IDH1KD tx,DT40 TDP1 no CPT
Cc1ccc(C(=O)NC(=S)Nc2ccc(-c3ccc(CO)o3)cc2)cc1,0,0%,?,-8%,10µM*
CCOC(=O)C1(Cc2cccc(F)c2)CCN(Cc2c(C)nn(CC)c2C)CC1,0,-5%,23µM*,-4%,?
CC(C)Oc1ccc(C2CC(=O)N(C)C2=O)cc1 (centres undefined),5,2%,-8%,-2%,-25%
CC(C)CNc1ncnc2c1ncn2[C@H]1CN(CCc2ccccc2)C[C@@H](CO)O1,-71*,3%,-10%,27%,-28%
COCCC(=O)N1CCc2ccc(NC(=O)c3ccc(C(F)(F)F)cc3)cc2C1,0,?,?,-14%,?
COc1ccc2c(c1)c(=O)c(S(=O)(=O)c1ccc(F)cc1)cn2Cc1ccccc1Cl,.,.,0.26µM*,.,0.23µM*
CC1CCCC(C)N1C(=O)/C=C/c1ccc(S(=O)(=O)N2CCOCC2)cc1 (centres undefined),0,4%,?,0%,?
CCOC(=O)c1ccc(N=c2sc(C(=O)OC)cc(=O)n2C2CC2)cc1,14,13%,-10%,16%,3%
Cc1ccc(-c2nc3cc(C)c(Br)c(C)n3c2CC2CCCCC2)cc1,0,2%,?,-17%,13µM*
O=C(Nc1cccc(-c2nnc(-c3ccccc3)o2)c1)c1ccc(Br)o1,-24,-22%,18µM*,?,?
Cn1c(=O)n(C)c2cc(N3CCOCC3)c(NC(=O)c3c(F)cccc3F)cc21,.,.,?,.,-28%
CCn1c(C)nc2cc(C(=O)N/N=C(\C)c3ccc(OC)cc3O)ccc21,123,?,9.2µM*,15µM*,10µM*
COc1ccccc1C(=O)Nc1ccc2c(c1)OCCO2,-15,-18%,?,-9%,?
CN(Cc1ccccc1F)Cc1cc(=O)oc2cc(O)c(Cl)cc12,22,-5%,15µM*,-12%,16µM*
CCOc1cc(NC(=O)C2CCCCC2)c(OCC)cc1NC(=O)c1ccco1,-10,1%,7.3µM*,10%,?
O=c1[nH]c2ccc(Br)cc2c(=O)o1,23,-1%,?,3%,-6%
O=c1cc(CN2CCOCC2)c2ccccc2o1,0,6%,-12%,10%,-1%
CCN(CCNC(=O)CN1CCN(Cc2ccc(Cl)cc2)C1=O)c1ccccc1,-10,-13%,?,-11%,?
CN1CCC(=O)N([C@H](CSc2ccccc2)c2ccccc2)CC1,4,0%,?,-3%,18µM*!
O=c1c2cn[nH]c2nc(SCc2ccc3c(c2)OCCO3)n1-c1ccccc1,-1,?,-23%,21µM*,?
Fc1ccccc1N1CCN(c2ncc3c(n2)CCN(Cc2cc(Br)cs2)C3)CC1,.,.,?,.,-25%
Cc1cc(/C=C2/SC(=S)N(c3cccc(C(F)(F)F)c3)C2=O)c(C)n1-c1cccnc1,?,?,0.73µM*,?,0.73µM*
COc1cc(NC(=S)NC(=O)c2ccccc2F)ccc1NC(=O)c1ccco1,-4,-3%,-21%,-8%,-22%
CCOC(=O)C1Nc2ccc(Br)cc2C2C=CCC12 (centres undefined),-12,-16%,?,-15%,21µM*
CCCCn1nc(C(=O)NC2CCCCC2)c2ccccc2c1=O,-8,0%,?,-9%,12µM*
SMILES,IL1B secr inh,HT1080-NT tox,DT40 TDP1 CPT,HT1080 IDH1KD tx,DT40 TDP1 no CPT
Cc1ccc(-c2nnc(Nc3ccc(O)cc3)c3ccccc23)cc1S(=O)(=O)NCc1nc2ccccc2[nH]1,.,.,-5%,.,-12%
COc1cc(NC(=O)CN2C(=O)COc3ccc(S(=O)(=O)N4CCOCC4)cc32)cc(OC)c1,-5,1%,-7%,-2%,-3%
O=C(NCCCN1CCOCC1)C1COc2ccccc2O1 (centres undefined),-3,-7%,-6%,-9%,-1%
Cc1c(-c2ccc(Cl)cc2)noc1C1CCN(CCc2ccccc2)CC1,.,.,?,.,15µM*
COc1cc(/C=N/NC(=O)c2cc(-c3ccccc3)nc3ccccc23)ccc1O,48,-25%,?,?,?
O=C(CCN1C(=O)/C(=C/c2ccccc2)SC1=S)NC1CCS(=O)(=O)C1 (centres undefined),-7,10%,-29%,20%,-15%
CCOC(=O)Nc1ccc2nc(-c3cscn3)[nH]c2c1,5,?,6.5µM*,26µM*,5.8µM*
Cc1cccc(NC(=O)CCN2C(=O)c3ccccc3S2(=O)=O)c1C,-15,-1%,5%,14%,1%
CCc1ccc(CNC(=O)c2ccc(NC(=O)N3CCCCc4ccccc43)cc2)cc1,.,.,21µM*,.,?
CCOc1ccccc1C(=O)N[C@H](C(=O)Nc1cc(S(=O)(=O)N(C)C)ccc1OC)C(C)C,-13,17%,-25%,9%,?
C=CCNC(=S)N1CCC(C(=O)c2ccc(F)cc2)CC1,14,4%,?,-6%,?
CCN(C(=O)Cn1c(=O)oc2cc(S(=O)(=O)N3CCCCCC3)ccc21)c1cccc(C)c1,.,.,?,.,21µM*
CCOC(=O)c1ccc(COC(=O)c2ccc3c(c2)-c2ccccc2C3=O)cc1,42,7%,-10%,9%,?
COc1ccc(-c2csc(C(C)(O)c3ccccc3)n2)cc1 (centres undefined),-16,?,16µM*,?,?
O=C(NCCCN1CCCCCC1)[C@@H](c1ccccc1)C1CCCCC1,.,.,11µM*,.,11µM*
O=c1c2ccccc2nc(-c2ccccc2Cl)n1O,20,11%,12%,13%,-10%
Cc1cc(Cl)ccc1NS(=O)(=O)c1c(C(=O)N2CCC(C)CC2)c(C)n(C)c1C,.,.,?,.,16µM*
CCn1cc([N+](=O)[O-])c(C(=O)N2N=C(c3ccc(OC)cc3OC)CC2c2ccccc2O)n1 (centres undefined),-2,-8%,?,-4%,15µM*
CCCc1nc(NC2CCCCC2)c(C#N)c2c1COC(C)(C)C2,8,-26%,18µM*,5%[9.24 µM],29µM*
C/C(=N/Nc1ccc(C(=O)c2c(C)cc3ccccn23)cc1[N+](=O)[O-])c1ccc(O)cc1,-4,-7%,18µM*,2%,?
O=C(N[C@@H](Cc1ccccc1)C(=O)N1CCN(S(=O)(=O)c2ccc(F)cc2)CC1)c1ccco1,6,12%,15µM*,10%,21µM*

# Assay outcomes from PubChem BioAssay.
